Test [1] deals with Human papillomavirus type 1a protein E7 (residues 44-93). Put plainly: HPV1a E7 fragment binders on microarrays, primary screen, biochemical, small-molecule microarray, residues 44-93, 635 nm fluorescence (AID 1108).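 Further: E7 fragment applied at 1 µg/mL in TBST for 1 h at 4 C; score combines spot fluorescence with its signal to noise ratio.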 The settings on record: small-molecule microarray binding, fluorescence 635 nm; higher = more signal.
Test [2] can be described thus: modulators of HCV replicon luciferase signal, primary screen, HCV replication inhibitor project, Huh7 cells, luciferase reporter (AID 1109).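 Further: huh7 hepatoma cells harbouring a luciferase neomycin HCV replicon reporter; luciferase luminescence as measure of HCV replicon replication; test concentration not given here.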 The settings on record: 48 h, higher = more signal.
Test [3] concerns the target Left-right determination factor 2 (Homo sapiens) (UniProt O00292). In words: LEFTY2 binders on small-molecule microarrays, primary screen, biochemical, small-molecule microarray, 635 nm fluorescence scan (AID 1110). The settings on record: LEFTY2 binding, higher = more signal.
For test [4], the target named is Calmodulin-1 (Homo sapiens) (UniProt P0DP23). In words: CALM1 binders on microarrays, EGTA buffer, profiling panel, biochemical, small-molecule microarray, Cy5-labelled CALM1 (AID 1111).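 Further: labelled calmodulin applied in Tris saline Tween buffer holding calcium plus EGTA and DTT.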 The conditions noted are these: Cy5-CALM1 binding fluorescence, higher = more signal.
Test [5] has the same target. In words: calcium-bound CALM1 binders on microarrays, profiling panel, artefact control for SMM control-protein annotation, biochemical, small-molecule microarray, Cy5-labelled CALM1, plus calcium (AID 1112).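 Further: score merges spot fluorescence with signal to noise from triplicate slides.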 The settings on record: Cy5-CALM1 binding fluorescence, higher = more signal.
Test [6] in a line: small-molecule microarray binders of probe aWnt5a, primary screen, biochemical, biotinylated probe, 635/667 nm fluorescence (AID 1113).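 Further: score merges 667 nm fluorescence intensity with signal-to-noise per printed feature.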 The conditions noted are these: higher = more signal.
Test [7] can be described thus: small-molecule microarray binders of probe aShh, primary screen, biochemical, biotinylated probe, 635/667 nm fluorescence (AID 1114).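 Further: probe is biotin-labelled aShh protein from a stem cell growth factor screen; measures binding of labelled protein to compounds printed on the slide; score merges feature fluorescence at 667 nm with signal-to-noise.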 The settings on record: higher = more signal.
The nature of test [8]: small-molecule microarray binders of probe aNog, primary screen, biochemical, biotinylated probe, 635/667 nm fluorescence (AID 1115).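 Further: probe is biotinylated aNog protein used at 0.15 µg/mL for 1 h at 4 C; z-score combines 667 nm fluorescence of each spot with its signal to noise.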 The settings on record: higher = more signal.
Test [9] addresses Torsin-1A-interacting protein 1 (Homo sapiens) (UniProt Q5JTV8). In words: LAP1 binders from COS7 cell lysate, primary screen, small-molecule microarray, 635/667 nm fluorescence (AID 1116). The conditions noted are these: COS7-hLAP1 lysate binding, 635 nm fluorescence, higher = more signal.
In test [10] the target is Alpha-bungarotoxin (Bungarus multicinctus) (UniProt P60615). In words: alpha-bungarotoxin binders on microarray, profiling panel, artefact control for SMM control protein annotation, biochemical, small-molecule microarray, Alexa647 label, 635/667 nm fluorescence (AID 1117). The conditions noted are these: alpha-BTX-A647 binding fluorescence, higher = more signal.
The target of test [11] is Albumin (Bos taurus) (UniProt P02769). Put plainly: bovine serum albumin binders on microarray, profiling panel, artefact control for SMM control protein annotation, biochemical, small-molecule microarray, Alexa647 label, 635/667 nm fluorescence (AID 1118).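 Further: score merges 667 nm emission intensity and signal-to-noise per printed compound spot.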 The settings on record: BSA-A647 binding, fluorescence 635 nm, higher = more signal.
Test [12] is described as follows: small-molecule microarray binders of probe aXIP, primary screen, biochemical, NeuroSMM set, 635/667 nm fluorescence (AID 1119).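 Further: probe is the protein aXip251-270 applied at 1 µg/mL to compound-printed slides; binding of probe to printed compounds measured as 667 nm fluorescence plus signal to noise.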 The settings on record: higher = more signal, called active from +8 up or from −8 down.
Test [13] can be described thus: small-molecule binders of probe aNOTCH3, primary screen, biochemical, small-molecule microarray, 635/667 nm fluorescence (AID 1120).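 Further: probe is a biotin-tagged antibody raised against NOTCH3 rather than NOTCH3 protein; score merges spot fluorescence near 667 nm with spot signal to noise.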 The conditions noted are these: higher = more signal.
Test [14] is described as follows: small-molecule binders of probe aNOTCH2, primary screen, biochemical, small-molecule microarray, 635/667 nm fluorescence (AID 1121).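 Further: score merges feature fluorescence read at 667 nm with its signal to noise.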 The settings on record: higher = more signal.
Test [15] has as its target Carbonic anhydrase 2 (Homo sapiens) (UniProt P00918). Put plainly: CAII small-molecule binders, profiling panel, biochemical, small-molecule microarray, Alexa647-labelled CAII (AID 1122). The settings on record: CAII-A647 binding fluorescence, higher = more signal.
Test [16] in a line: COS7 lysate on small-molecule microarray, probe aHis, 635 nm (AID 1123).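 Further: z-score combines 667nm fluorescence intensity with signal-to-noise per printed compound spot.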 The settings on record: COS7 cell lysate, fluorescence, higher = more signal.
Test [17] can be described thus: compound binding in COS7 lysate, probe aLAP1, primary screen, cell lysate, small-molecule microarray (AID 1124).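 Further: lysate comes from COS7 cells expressing LAP1 and is applied at 0.3 µg/mL; score merges spot fluorescence near 667 nm with signal-to-noise over triplicate slides.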 The settings on record: probe aLAP1, fluorescence, higher = more signal.
Test [18] concerns Sam68 (KHDRBS1). Put plainly: Sam68 small-molecule binders, primary screen, biochemical, small-molecule microarray, 635 nm fluorescence (AID 1125).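 Further: score merges 667 nm channel intensity with signal to noise over triplicate slides.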 The settings on record: small-molecule microarray binding, higher = more signal.
In test [19] the test system is Chordin-like protein 2 (CHRDL2). In words: CHRDL2 small-molecule binders, primary screen, biochemical, small-molecule microarray, 635 nm fluorescence (AID 1126).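 Further: printed compound slides probed with Chrdl2 protein at 4 µg/mL for 1 h at 4 C; score merges 667 nm emission intensity with signal to noise over three replicate slides.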 The conditions noted are these: small-molecule microarray binding, fluorescence 635 nm; higher = more signal.
The target of test [20] is Concanavalin-A (Canavalia ensiformis) (UniProt P02866). In words: ConA small-molecule binders, primary screen, artefact control for SMM control protein annotation, biochemical, small-molecule microarray, Alexa647 label, 635 nm (AID 1127).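 Further: z combines 667 nm emission intensity with signal-to-noise across three replicate slides.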 The settings on record: ConA-A647 binding fluorescence, higher = more signal.

The values that follow come from PubChem BioAssay.

Each structure is given as a SMILES string. The source made the active and inactive calls.

Concanavalin-A (Canavalia ensiformis), sequence (P02866 whole entry, looked up): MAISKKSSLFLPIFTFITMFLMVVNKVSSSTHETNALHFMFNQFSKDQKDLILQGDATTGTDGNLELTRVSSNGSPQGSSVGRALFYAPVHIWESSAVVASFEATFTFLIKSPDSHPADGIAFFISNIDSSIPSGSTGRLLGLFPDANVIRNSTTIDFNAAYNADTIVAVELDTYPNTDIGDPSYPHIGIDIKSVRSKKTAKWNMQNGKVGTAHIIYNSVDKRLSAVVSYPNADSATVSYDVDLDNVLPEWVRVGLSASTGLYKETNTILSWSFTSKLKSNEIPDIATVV
Left-right determination factor 2 (Homo sapiens), sequence (O00292 whole entry, looked up): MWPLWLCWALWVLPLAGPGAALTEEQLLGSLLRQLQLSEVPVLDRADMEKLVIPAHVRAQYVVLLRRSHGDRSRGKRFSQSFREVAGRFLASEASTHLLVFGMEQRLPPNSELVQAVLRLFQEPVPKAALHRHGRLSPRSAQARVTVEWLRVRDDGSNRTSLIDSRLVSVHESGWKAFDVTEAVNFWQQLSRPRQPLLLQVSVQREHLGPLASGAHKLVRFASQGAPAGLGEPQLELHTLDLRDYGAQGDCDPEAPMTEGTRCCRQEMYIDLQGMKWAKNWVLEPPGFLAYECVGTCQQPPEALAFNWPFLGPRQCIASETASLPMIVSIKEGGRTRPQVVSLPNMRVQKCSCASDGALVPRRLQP
Torsin-1A-interacting protein 1 (Homo sapiens), sequence (Q5JTV8 whole entry, looked up): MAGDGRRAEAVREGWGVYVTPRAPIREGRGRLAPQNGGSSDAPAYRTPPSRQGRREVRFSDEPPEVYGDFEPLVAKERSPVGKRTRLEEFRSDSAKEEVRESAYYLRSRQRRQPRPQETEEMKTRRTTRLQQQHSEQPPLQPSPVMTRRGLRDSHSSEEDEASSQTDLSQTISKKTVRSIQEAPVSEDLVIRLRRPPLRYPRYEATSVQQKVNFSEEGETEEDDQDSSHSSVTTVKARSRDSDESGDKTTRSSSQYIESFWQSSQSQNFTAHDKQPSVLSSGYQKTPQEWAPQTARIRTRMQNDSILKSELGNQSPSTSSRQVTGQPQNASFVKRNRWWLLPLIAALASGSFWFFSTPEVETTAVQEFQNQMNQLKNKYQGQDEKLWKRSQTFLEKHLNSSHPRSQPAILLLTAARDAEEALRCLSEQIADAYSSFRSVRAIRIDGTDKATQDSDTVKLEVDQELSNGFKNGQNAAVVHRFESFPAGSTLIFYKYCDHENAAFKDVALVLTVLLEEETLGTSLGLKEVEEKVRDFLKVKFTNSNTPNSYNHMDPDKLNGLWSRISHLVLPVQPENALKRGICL
Alpha-bungarotoxin (Bungarus multicinctus), sequence (P60615 whole entry, looked up): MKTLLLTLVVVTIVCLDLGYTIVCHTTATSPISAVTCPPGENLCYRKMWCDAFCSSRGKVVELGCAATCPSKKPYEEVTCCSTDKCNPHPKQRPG
Albumin (Bos taurus), sequence (P02769 whole entry, looked up): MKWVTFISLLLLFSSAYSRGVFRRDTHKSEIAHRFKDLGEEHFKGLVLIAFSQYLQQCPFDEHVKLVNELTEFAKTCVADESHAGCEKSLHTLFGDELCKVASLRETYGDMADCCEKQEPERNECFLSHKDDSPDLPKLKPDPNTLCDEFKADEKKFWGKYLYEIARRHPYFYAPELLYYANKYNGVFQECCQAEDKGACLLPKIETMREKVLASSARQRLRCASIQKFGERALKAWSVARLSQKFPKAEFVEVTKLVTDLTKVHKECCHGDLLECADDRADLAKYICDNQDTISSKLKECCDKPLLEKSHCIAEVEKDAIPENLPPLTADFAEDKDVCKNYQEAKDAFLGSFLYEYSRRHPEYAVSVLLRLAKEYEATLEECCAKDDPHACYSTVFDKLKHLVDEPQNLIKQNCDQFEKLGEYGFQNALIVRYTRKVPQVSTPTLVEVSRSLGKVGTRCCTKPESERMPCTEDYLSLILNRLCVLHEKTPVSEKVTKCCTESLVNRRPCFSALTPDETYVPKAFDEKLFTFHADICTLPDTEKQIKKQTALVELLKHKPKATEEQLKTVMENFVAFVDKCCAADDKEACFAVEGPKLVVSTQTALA

As to `CCCC=C(CCC)[C@@H](NS(=O)(=O)c1ccccc1)c1ccc(C(F)(F)F)cc1`, the composite z-score in [1] amounted to 1.37; in [3] it was 0.0643; in test [4] it was 1.73; in test [5], 0.726; in test [6], 0.0495; in test [7], 0.432. Further, the composite z-score in [8] is -0.475; in test [9], 1.31; in test [10], 1.28; in test [11], 0.871; in test [13], 0.23; in test [14], 0.277. The composite z-score stood at 0.578 in [15]; 2.65 in test [16]; 0.17 in test [17]; 1.32 in [18]; 0.24 in test [19]; 1.09 in [20]. This compound also showed a z-score in test [2] of -2.28. Besides, the composite Z-score in [12] was 0.35 (inactive).
In the case of `COC(=O)c1ccc(OC)c(/C=C\CC(CCc2ccccc2)OC(C)=O)c1` (stereo not given), the composite z-score in test [1] was -0.498; in test [3] it was -0.274; in test [4], -0.42; in test [5], -0.134; in [6], -0.152; in [7], -0.214. The composite z-score in test [8] was -0.192; in test [9], -0.343; in test [10], 0.516; in test [11], 0.804; in [13], -0.272; in [14] it was -0.196. Besides, the composite z-score in test [15] was 0.557; in test [16], -0.14; in test [17] it was 0.275; in test [18], -0.0896; in [19], 0.204; in test [20], 0.0426. For the same compound, in test [2], the z-score is -1.1. Moreover, the composite Z-score in test [12] is -0.376 (inactive).
With `C=CCOC(=O)[C@@H]1[C@H]2C(=O)O[C@H](c3ccccc3)[C@H](c3ccccc3)N2[C@H](c2ccc(OCCOC(=O)[C@H]3C[C@H]4C(=O)N[C@@H](Cc5ccccc5)C(=O)N4[C@H]3c3cccc(OCCO)c3)cc2)[C@@]12C(=O)Nc1ccc(I)cc12`, the composite z-score was 0.88 in test [1]; 0.413 in [3]; -0.573 in [4]; -0.771 in test [5]; -0.0161 in test [6]; 0.116 in test [7]. Further, the composite z-score in [8] was 0.749; in [9], 1.29; in test [10], 1.03; in test [11], -0.868; in test [13], 0.319; in test [14], -0.103. Moreover, the composite z-score amounted to 0.344 in test [15]; 0.798 in [16]; 0.331 in [17]; 1.31 in test [18]; 1 in [19]; 1.11 in test [20]. The same compound displayed a z-score in test [2] of -2.08. For the same compound, in test [12], the composite Z-score is 0.111 (inactive).
On to `O=C(N1CCOCC1)[C@@]1(CCS(=O)(=O)c2ccccc2)COC(c2ccc(OCCCO)cc2)=N1`, for which the composite z-score was 0.901 in [1]; -1.21 in test [3]; 1.25 in [4]; 0.0541 in test [5]; -0.124 in [6]; 0.314 in [7]. The composite z-score in [8] was -0.824; in test [9], 0.622; in test [10], -0.422; in test [11], 0.39; in test [13], -0.0073; in test [14], -0.191. The composite z-score in test [15] is 0.704; in test [16], 2.45; in test [17], -0.0296; in [18], 0.605; in test [19] it was -0.034; in test [20], -0.257. The compound further showed a z-score in [2] of -1.18. For the same compound, the composite Z-score in [12] is 0.667 (inactive).
In the case of `CC(C)C[C@@H]1NC(=O)[C@@]23C(=O)N[C@@H](Cc4ccccc4)C2[C@H](C)[C@@]2(C)O[C@H]2C3/C=C/C/C=C\CNC(=O)[C@@H]2CCCN2C1=O` (stereo not given in full), the composite z-score in test [1] was -0.282; in test [3], 0.283; in test [4] it was -0.749; in test [5] it was -0.721; in [6], -0.124; in test [7] it was -0.138. Besides, the composite z-score in test [8] was -0.219; in [9], -0.22; in test [10], -0.442; in test [11], 0.777; in [13], -0.0026; in [14], -0.129. For the same compound, the composite z-score was 0.391 in [15]; -0.351 in [16]; 0.339 in test [17]; -0.747 in [18]; 0.698 in test [19]; -0.838 in test [20]. In test [2], the z-score was -0.972. In addition, in test [12], the composite Z-score was 0.572 (inactive).
On to `Cc1ccc(N2C(=O)c3ccccc3[C@](C)(C(=O)NC(C)C)[C@@H]2c2ccc(CO)cc2)nc1`, for which the composite z-score in [1] was -1.24; in [3] it was -3.6; in [4] it was -1.12; in test [5], -0.862; in test [6], -0.219; in test [7], -0.49. The composite z-score is -0.441 in test [8]; 0.177 in test [9]; 0.24 in test [10]; -0.546 in test [11]; -0.571 in [13]; -0.183 in [14]. Further, the composite z-score in test [15] is 0.706; in test [16], 1.64; in [17] it was -0.699; in [18], -1.55; in test [19], -1.13; in test [20] it was -1.73. Moreover, the z-score in test [2] is -0.406. Moreover, the composite Z-score in [12] is -1.02 (inactive).
